The campaign covered roughly 69,000 compounds. About 8,600 (12%) showed an effect of 50% or more. The sample holds strong results, similar compounds and a random draw of the others, so the mix is not that of the screen.

For this assay, the system named is Plasmodium berghei. Briefly: Screen against P. berghei liver stage (PbLuc), transformed with Luciferase, at 10uM. In kind it is functional, HepG2. As to conditions: tested at 10 uM.
With `CCn1nnc(NCc2ccccc2OCc2ccc(Cl)cc2)n1`, the INHIBITION stood at -3.5%. As for `O=C(Nc1cc(CCC2CCN(CCO)CC2)ccn1)c1ccccn1`, the INHIBITION came out at 52.8%. Next, `Cc1n[nH]c(C)c1CNC(=O)CSCc1ccccc1Cl`: -26.4%. Next, `Cc1csc(N2CCCN(C(=O)C3(C#N)CCCC3)CC2)n1`: -33.32%. As to `c1ccc(-c2nnc([C@H]3CCN(C4CCOCC4)C3)o2)cc1`, the INHIBITION was 18.4%. Next, `Cc1nc(CN2CCc3ncnc(-c4ccncc4)c3CC2)cs1`: 27.6%. Turning to `O=C(NCc1ccccn1)Nc1cc(C(F)(F)F)c[nH]c1=O`, the INHIBITION worked out at 57.2%. With `CC(C)(C)NC(=O)N1CCC(Oc2ccc(C(F)(F)F)cn2)CC1` the figure was 86.3%. For `CS(=O)(=O)N[C@H]1CCO[C@]2(CCN(CC3CCOCC3)C2)C1`, the INHIBITION came out at -44.4%. Next, `Cc1cc(S(=O)(=O)NCC(O)c2sccc2C)ccc1F` (stereo not drawn): 13.9%; `CCCc1noc(CN2CCCCC2Cn2cncn2)n1` (stereo not drawn): 27.2%; `CN(C)[C@@H]1CN(C(=O)c2cc3ccc(F)cc3[nH]2)C[C@H]1O`: 18.15%. For the molecule `CC(C(=O)NCc1ccc(N2CCCC2)nc1)S(C)(=O)=O` (stereo not drawn), the INHIBITION is recorded as 45.7%.

With `CC(=O)c1cnc(NCCN2CCCC2)nc1C`, the INHIBITION is 33.1%. For the molecule `CNC(=O)NC(=O)CSc1ccc2c(c1)CCC2`, the INHIBITION is listed as 54.3%. Consider `CC(C)CN1C[C@H]2CCN(Cc3cccnc3)CC[C@H]2S1(=O)=O`, for which the INHIBITION was 42.1%.

Regarding `CCC(C)(C)CC(=O)NC(C)C(=O)Nc1ccc(-n2cncn2)cc1` (stereo not drawn), the INHIBITION is recorded as 26%. On to `O=C(c1cccnc1)N1CCCC1c1nc(O)cc(-c2ccccn2)n1` (stereo not drawn), for which the INHIBITION came out at 36.7%. Next, `Cc1ccc(-c2nc(CNC3CCc4ncnn4C3)no2)cc1` (stereo not drawn): 0.411%; `O=C1CC(NCc2ccc(OC(F)F)cc2)CN1Cc1cccc(F)c1` (stereo not drawn): 0.38%; `CC(=O)N1CCC(n2ccc(-c3cnc(NCC(C)C)nc3)n2)CC1`: 56%. With `CS(=O)(=O)c1nccn1Cc1ccc(C(N)=O)cc1`, the INHIBITION worked out at 19.2%. For `Cc1nc2cc(=O)[nH]n2c(C)c1CC(=O)NCCCc1ccccc1`, the INHIBITION is -4.3%.

Take `COc1cc(OC)cc(-c2noc(CC(N)c3ccccc3)n2)c1` (stereo not drawn): the INHIBITION was 36.3%. With `CN(C)CCCNc1ncnc2cccc(F)c12` the figure was 41.8%; with `O=C(Cc1ccn[nH]1)Nc1cncc(Br)c1O`, 22.6%.

`COCCC(=O)N1C[C@H]2CN(Cc3cccc(C)n3)C(=O)[C@H]2C1`: the INHIBITION is 26.6%.

For `Cc1cnccc1CN1CC[C@H](Oc2cccc(F)c2)[C@@](C)(O)C1`, the INHIBITION is 48.6%.

For the molecule `CC(Oc1ccc2c(c1)OCO2)C(=O)N1CCC(N2CCOCC2)CC1` (stereo not drawn), the INHIBITION is reported as 63%. With `COCCN1CCN(Cc2ccc(F)c(C)c2)[C@H]2CS(=O)(=O)C[C@H]21` the figure was 28.5%; with `CCS(=O)(=O)c1ccccc1N1CCC(NC(C)=O)CC1`, 6%.

On to `O=C(c1cccnc1N1CCN(CCO)CC1)N1CCCC1`, for which the INHIBITION is recorded as 43.6%. With `CC(C)n1ccnc1C1CCN(Cc2ccc(C(F)(F)F)c(F)c2)CC1` the figure was 42.5%; with `COc1ccc(F)c(-c2ccnc(N)c2)c1`, 1.95%; with `Cc1cccc(C(=O)Nc2ccc(OC3CCN(C)CC3)cc2)c1`, 63.5%. For the molecule `CCc1cc(CN(C)Cc2nc(-c3ccc(OC)cc3F)oc2C)on1`, the INHIBITION is on record as 39.9%. Turning to `Cc1nn(C)cc1NC(=O)CN1CCN(C2CCCC2)C(=O)C1`, the INHIBITION is 19.35%.

Turning to `COC(=O)CCn1ccc(=O)c2cc(F)ccc21`, the INHIBITION stood at 6.34%. Next, `COc1cc(CNCC(O)c2ccc(F)cc2F)cc2c1OCO2` (stereo not drawn): 0.914%; `CN(C)C(=O)N1CCN(Cc2ccccc2)[C@@H]2CS(=O)(=O)C[C@@H]21`: -33.2%.

Take `C[C@H](c1ccc(F)cc1)n1c(C2CCN(C)CC2)n[nH]c1=O`: the INHIBITION came to 76.8%. Next, `OCCNc1nccc(-c2cn3nccc3nc2C2CCCCC2)n1`: 39.7%; `O=C(O)CSc1nnc(-c2cn[nH]c2)n1-c1ccccc1C(F)(F)F`: 90.8%. Consider `Cc1nn(-c2ccccc2)cc1C(=O)N1CCCN2CCCC2C1` (stereo not drawn), for which the INHIBITION is 51.3%.

Turning to `O=C(CCC1CCCC1)N1CCCC(c2ncc3c(n2)CCNC3)C1` (stereo not drawn), the INHIBITION was found to be 58.1%. Next, `N#Cc1ccc(CN2CCCC2Cn2cccn2)c(F)c1` (stereo not drawn): 25.6%; `COCc1ccc(C(=O)N2CCCN(Cc3cscn3)CC2)cc1`: 27.4%. With `CN(C(=O)CCc1ccncc1)C1CCCN(CCc2ccccc2)C1` (stereo not drawn), the INHIBITION worked out at -8.07%. Consider `Cc1ccc(Nc2cc(N3CCN(S(C)(=O)=O)CC3)nc(C)n2)cc1`, for which the INHIBITION was -19.7%. With `CC(C)c1nc(C2CCCN(C(=O)CCn3ccnc3)C2)no1` (stereo not drawn) the figure was 56.1%. Next, `CN(Cc1cccs1)C(=O)CN1CCCC(Cn2cncn2)C1` (stereo not drawn): -4.16%; `CN1CCCN(C(=O)NCc2cc(Br)cs2)CC1`: -13.935%; `CC(C)N1CCc2c(C(=O)N3CCOCC3)nn(C)c2C1`: 42.1%. Next, `Cc1noc(C)c1CN1CCO[C@H]2CN(C(=O)C3CCOCC3)C[C@H]21`: 29.4%; `CCC(=O)N1CCN(C(=O)Nc2cccc(F)c2)[C@H]2CS(=O)(=O)C[C@H]21`: 61.9%; `Cc1ccccc1Cn1cnc2oc(C)c(C(=O)O)c2c1=O`: 0.348%. `CCCC(=O)N(CC)C(c1cccnc1)c1ccc2c(c1)CCO2` (stereo not drawn): the INHIBITION was 29.4%. With `Cn1ccnc1CN1CCCCC1Cn1cccn1` (stereo not drawn) the figure was 59.7%; with `Cc1cc(C)n(C2CCCN(C(=O)c3cc(C4CC4)on3)C2)n1` (stereo not drawn), 14.4%; with `CCOC1COC2(CCN(Cc3cccc(F)c3)CC2)C1` (stereo not drawn), 31.6%.

Turning to `O=C(Cc1ccc2c(c1)OCC2)Nc1nn[nH]n1`, the INHIBITION is given as 23.1%. Consider `CC1(C)CN=C(N2CCN(CCCN3CCOCC3)CC2)S1`, for which the INHIBITION is listed as 89.6%.

In the case of `O=C(c1ccc(F)cc1Cl)N1CCn2c(nnc2C(F)(F)F)C1`, the INHIBITION was determined as 68.8%. Next, `O=C(Cc1csc(-c2ccco2)n1)N1CCN(c2nccs2)CC1`: -21.7%. Turning to `Cc1c(C(=O)N2CCC3(CCCNC3=O)C2)sc2nc[nH]c(=O)c12` (stereo not drawn), the INHIBITION was 12.9%.

`CC(C)(CCS(C)(=O)=O)CNC(=O)NC1CCCCC1(C)C` (stereo not drawn): the INHIBITION turned out to be -11.1%. With `O=C(Cc1c(F)cccc1Cl)Nc1cc(N2CCCC2)ncn1` the figure was -27.8%; with `COc1ccc(CN2CCCC(N3CCCC3)C2)cc1Cn1cncn1` (stereo not drawn), 34.1%; with `O=S(=O)(C1CC1)N1C[C@@H]2COC[C@]2(COc2ccccn2)C1`, 26.3%. Next, `O=C(c1cnccn1)N1CCCC2(CCN(Cc3ccsc3)C2)C1` (stereo not drawn): -15.2%. Next, `CN1CCC(O)(CCNC(=O)[C@@]23CNC[C@@H]2CN(C2CCCC2)C3)CC1`: 62.9%; `O=C([C@H]1COC[C@H]2CN(C3CCOCC3)C[C@H]21)N1CCC(F)CC1`: -20.4%.

On to `O=C(NCC(Cc1cccc(F)c1)N1CCCC1=O)c1ccc[nH]c1=O` (stereo not drawn), for which the INHIBITION was 3.88%. With `Cc1ccc(CN2CCCC23Cc2ccccc2CNC3=O)cc1` (stereo not drawn) the figure was 52.4%.

Consider `CCn1cc(CN2C[C@@H]3CC[C@H]2CN(C(=O)C2CCC2)C3)cn1`, for which the INHIBITION is reported as 4.15%.

As for `O=C1CC2(CCCCN2C(=O)c2ccoc2)CN1Cc1ccccc1` (stereo not drawn), the INHIBITION turned out to be 24.8%. With `Cc1nc(C(C)(C)NC(=O)Nc2cccc(C#N)c2)no1`, the INHIBITION is given as -4.74%. Take `COc1c(CNCc2ccnc(N3CCOCC3)c2)c(C)nn1C`: the INHIBITION stood at 19.4%. With `N#CC1(NC(=O)COc2cc(Cl)cc(Cl)c2)CCSC1` (stereo not drawn) the figure was 38.5%. Regarding `CNCc1ccc([C@@H]2CN(C(C)=O)C[C@H]2C(N)=O)cc1`, the INHIBITION was -2.46%. In the case of `CC1(C(=O)N2CCOCC2)CN(CC2CCOCC2)CCO1` (stereo not drawn), the INHIBITION is 7.25%. Next, `CCCc1ncc(C(=O)N2CCOc3ncccc32)s1`: 63.8%; `Cc1nn(C)c(N(C)C)c1CNCc1ccccc1Cn1ccnc1`: 27.6%.

For the molecule `CC(C)(C)c1ccc(C2(C(=O)NCCS(C)(=O)=O)CC2)cc1`, the INHIBITION is reported as 62.3%. As to `COc1cccc(CSCC(=O)NCc2cccnc2)c1`, the INHIBITION came to 54.5%.

For the molecule `CCc1csc(CNC2CCN(c3ccc(C)cc3)CC2)n1`, the INHIBITION is on record as 1.94%. Take `CC(=O)N1CCC(NC(=O)CN2CCCc3c(F)ccc(C)c32)CC1`: the INHIBITION is 9.16%. Consider `CCn1cnnc1CNC(=O)N1CCC(C(=O)NC)CC1`, for which the INHIBITION was determined as 61.3%. With `CC(C)n1ccnc1Cn1ccc2ncccc2c1=O` the figure was -9.91%; with `CCOC(=O)N(C)C1CCN(Cc2cnc3ccccn23)CC1`, 8.12%; with `CC(=O)Nc1cccc(C(C)NCC2CCS(=O)(=O)CC2)c1` (stereo not drawn), 25.8%. For the molecule `CCC(Nc1ccc(CCN2CCCCC2)cc1)C(N)=O` (stereo not drawn), the INHIBITION was 57.2%. As for `COCCOc1cccc(C(=O)N2CCCC(n3cccn3)C2)c1` (stereo not drawn), the INHIBITION was 9.94%.

With `Cc1cccc(-c2noc(CN3CCCCC3Cn3cncn3)n2)c1` (stereo not drawn), the INHIBITION was 9.14%. With `COc1ccc2c(c1)NC(C1CCN(C(=O)C3CC3)CC1)NS2(=O)=O` (stereo not drawn) the figure was -30.9%. Next, `Cc1ccc(C2CN(C(=O)c3c(C)cc(C)[nH]c3=O)CCO2)c(C)c1` (stereo not drawn): 55%; `Cc1nn(C)c2nc(N(C)CCN(C)C3CCCC3)sc12`: 39.9%. For the molecule `COCCOCC(=O)Nc1ccc(C)cc1Cl`, the INHIBITION turned out to be -71.6%.

`Cc1nc(NCC2CC2)nc2c1COCC21CCN(C)C1` (stereo not drawn): the INHIBITION was found to be 31.3%.

For the molecule `CC(=O)N1Cc2cnc(C(C)(C)C)nc2C1`, the INHIBITION was found to be 19.8%. Next, `c1ccc(Cn2cccn2)c(CNCC2CNc3ccnn3C2)c1` (stereo not drawn): 45.8%; `CCn1cc(CN2CCC3(CC2)c2ccccc2CC3O)cn1` (stereo not drawn): 2.7%; `Cc1ccc(-c2nc(CN3CCOC(Cn4cccn4)C3)no2)cc1` (stereo not drawn): -13.5%.

For the molecule `CCc1ccc(NC(=O)c2cnc(N3CCCC3)nc2C)cc1`, the INHIBITION worked out at -55.4%. Regarding `c1ccc2c(OCCN3CCn4c(nnc4C4CC4)C3)cccc2c1`, the INHIBITION is on record as 21.5%. Turning to `Cc1ccc(CNC(=O)CNCC2CCN(CCO)CC2)s1`, the INHIBITION came to 10.6%. Next, `Cc1noc(C)c1CCC(=O)N1CCCN(Cc2cscn2)CC1`: -5.51%; `Cc1nc(C)n(CC2CCCCN2CCOc2cccc(C#N)c2)n1` (stereo not drawn): 21.5%.

Turning to `C[C@H]1CN(c2ccccn2)C[C@@]12CCN(c1cccnc1)C2=O`, the INHIBITION is reported as 8.66%. In the case of `COc1cccc2c1OCC(CNc1cc(N)nc(SC)n1)C2` (stereo not drawn), the INHIBITION is recorded as 1.94%. Regarding `CCN(CC)C(=O)c1cccc(Cn2nc(C)cc2C)c1`, the INHIBITION was determined as 10.5%. With `Cn1ccc(C(=O)NC2CCC23CCN(C(=O)N2CCCC2)CC3)c1` (stereo not drawn) the figure was 20.5%. Next, `CCN1CCC2(C1)CN(S(=O)(=O)c1cn(C)cn1)C2`: 65.7%; `Cc1ccc(C(=O)NC2CCN(C(=O)Nc3ccccn3)CC2)s1`: -21.9%; `COc1ccc(-n2ccc(C(=O)NCCN3CCC(C)CC3)n2)cc1`: 38.8%. Turning to `CN(C)c1ccc(CNC(=O)NCCc2cccs2)cn1`, the INHIBITION came out at -11.9%. Consider `NCC1CN(c2nc(-c3cccnc3)nc3c2CCNCC3)CCO1` (stereo not drawn), for which the INHIBITION worked out at 7.43%. As to `Cc1ccc(CN2Cc3nnn(C)c3C(COCC3CC3)C2)o1` (stereo not drawn), the INHIBITION was -14.7%.

The values above are taken from ChEMBL document CHEMBL4513216, “Probing the Open Global Health Chemical Diversity Library for Multistage-Active Starting Points for Next-Generation Antimalarials” (ACS Infect Dis, 2020).
